Data on twelve compounds can be found in PubChem BioAssay (NCI).

Each structure is given as a SMILES string. Compounds without any hit were thinned out: in the full panel of roughly 83,000, 20% have a hit.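 Results are percent growth after 48 hours of single-concentration exposure. 100 means growth as in untreated cells, lower positive values show inhibition; negative values down to -100 show cell death.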 Unmarked numbers belong to inactive results. The source made the active and inactive calls. Rule for the calls: active = growth percent below 10; inactive = the rest.

Some test systems named below: HCT-15 colon; SNB-75 CNS; SNB-19 CNS; U251 CNS; SK-MEL-5 melanoma; UACC-62 melanoma; LOX IMVI melanoma; SK-MEL-28 melanoma; SK-MEL-2 melanoma; EKVX NSCLC; SN12C renal; UO-31 renal; TK-10 renal; ACHN renal; CAKI-1 renal; A498 renal; CCRF-CEM leukemia; MOLT-4 leukemia; PC-3 prostate; HT29 colon.
Common to all, as to assay: NCI-60 one-dose screen, 48 h (100 = growth as untreated, 0 = no growth, -100 = all killed)
Holding throughout (settings): 10 µM unless noted

For `Cc1ccc(O)c(NC(=O)c2ccc(CNc3ccnc(C(F)(F)F)c3)cc2)c1`, the growth in the assay on HCT-15 colon was 49.9%; with SNB-75 CNS, 72.5%; with SNB-19 CNS, 87.1%; in the assay on U251 CNS, 82.1%; with SK-MEL-5 melanoma, 36.5%; with UACC-62 melanoma, 13.9%. Besides, the growth is 40.6% with LOX IMVI melanoma; 109% in the assay on SK-MEL-28 melanoma; 79.2% in the assay with SK-MEL-2 melanoma; 60.5% in the assay with EKVX NSCLC; 46.4% with SN12C renal; 32.6% in the assay on UO-31 renal. The growth is 96.7% in the assay on TK-10 renal; 39% with ACHN renal; 41.8% with CAKI-1 renal; 80.7% in the assay on A498 renal; 7.6% (active) with CCRF-CEM leukemia; 25.1% in the assay with MOLT-4 leukemia.

Take `N#C/C(=C\c1ccc(Cl)cc1Cl)C(=O)Nc1ncc(Cc2ccc(Cl)c(Cl)c2)s1`: the growth in the assay with HCT-15 colon was 37.7%; with SNB-19 CNS, 97.7%; with U251 CNS, 90.9%; in the assay on PC-3 prostate it was 79.3%; in the assay with SK-MEL-5 melanoma, 97.8%; in the assay on UACC-62 melanoma it was 35.2%. Also, the growth was 34.4% with LOX IMVI melanoma; 99.6% in the assay on SK-MEL-28 melanoma; 88.8% with SK-MEL-2 melanoma; 96.1% in the assay with EKVX NSCLC; 92.2% in the assay with SN12C renal; 65.7% in the assay with UO-31 renal. Moreover, the growth in the assay on TK-10 renal is 80.7%; with ACHN renal it was 47.7%; with CAKI-1 renal, 52.3%; in the assay on A498 renal, 101%; with CCRF-CEM leukemia, 87.7%; in the assay with MOLT-4 leukemia, 92.9%.

Consider `CCN(CC)S(=O)(=O)c1ccc(S(=O)(=O)N2CCC[C@@H](C(=O)N3CCN(C(=O)OC(C)(C)C)CC3)C2)cc1`, for which the growth in the assay on HCT-15 colon is 91.8%; in the assay on SNB-75 CNS, 48.7%; in the assay on SNB-19 CNS, 68.8%; in the assay on U251 CNS it was 81.6%; with PC-3 prostate, 77.5%; in the assay with SK-MEL-5 melanoma it was 18.2%. Besides, the growth was 62.4% in the assay on UACC-62 melanoma; 58% in the assay with LOX IMVI melanoma; 97.6% in the assay with SK-MEL-28 melanoma; 101% with SK-MEL-2 melanoma; 54.9% in the assay on EKVX NSCLC; 87.4% in the assay with SN12C renal. The growth with UO-31 renal was 73.6%; in the assay on TK-10 renal, 78.6%; in the assay with ACHN renal it was 71.4%; with CAKI-1 renal, 52.1%; in the assay with A498 renal it was 27.8%; with CCRF-CEM leukemia, 66.9%. For the same compound, the growth in the assay on MOLT-4 leukemia was 60.8%.

As to `COc1cc(C(=O)c2c(N)ncn2-c2ccccc2)cc(OC)c1OC`, the growth is 82.6% with HCT-15 colon; 90.7% with SNB-75 CNS; 89.6% in the assay on SNB-19 CNS; 95% in the assay with U251 CNS; 78.5% with PC-3 prostate; 89.5% with SK-MEL-5 melanoma. Besides, the growth was 70.3% in the assay on UACC-62 melanoma; 91.9% with LOX IMVI melanoma; 91.7% with SK-MEL-28 melanoma; 104% in the assay with SK-MEL-2 melanoma; 102% with EKVX NSCLC; 88.2% with SN12C renal. The growth in the assay on UO-31 renal was 81.2%; in the assay on TK-10 renal, 106%; with ACHN renal it was 102%; with CAKI-1 renal, 92.3%; with CCRF-CEM leukemia it was 92.5%; in the assay on MOLT-4 leukemia, 109%.

Turning to `CCN(CC)CCNC(=O)c1ccc(-c2nc3ccc4[nH]ncc4c3c3c2CCCC3)cc1`, the growth was 28.3% in the assay on HCT-15 colon; 54.2% in the assay with SNB-75 CNS; 85.4% in the assay on SNB-19 CNS; 54.9% in the assay on U251 CNS; 69.8% in the assay on SK-MEL-5 melanoma; 33.8% in the assay with UACC-62 melanoma. Moreover, the growth was 46% in the assay with LOX IMVI melanoma; 73.2% with SK-MEL-28 melanoma; 60.5% in the assay with SK-MEL-2 melanoma; 51% in the assay on EKVX NSCLC; 70.9% in the assay on SN12C renal; 40.3% in the assay on UO-31 renal. Moreover, the growth in the assay on TK-10 renal was 47.7%; in the assay with ACHN renal, 24.7%; with CAKI-1 renal, 9.09% (active); in the assay on A498 renal it was 16.9%; with CCRF-CEM leukemia it was 47%; with MOLT-4 leukemia it was 50%.

As for `c1ccc2cc(Cn3c[n+](Cc4ccc5ccccc5c4)c4ccccc43)ccc2c1`, the growth is 53.6% with HCT-15 colon; -7.06% (active) in the assay with SNB-75 CNS; -20.1% (active) with SNB-19 CNS; -90.3% (active) in the assay on U251 CNS; -19.4% (active) in the assay on PC-3 prostate; -98.1% (active) with SK-MEL-5 melanoma. The growth in the assay on UACC-62 melanoma was -70.1% (active); with LOX IMVI melanoma it was -93.9% (active); in the assay on SK-MEL-28 melanoma it was -28.9% (active); in the assay on SK-MEL-2 melanoma, -61.7% (active); in the assay on EKVX NSCLC, 13.9%; in the assay with SN12C renal, 5.14% (active). For the same compound, the growth with UO-31 renal was 53.6%; in the assay on TK-10 renal, -72% (active); in the assay on ACHN renal, 46.2%; in the assay with CAKI-1 renal, 84.7%; in the assay on A498 renal, -2.59% (active); with CCRF-CEM leukemia, -13.1% (active). Also, in the assay with MOLT-4 leukemia, the growth was -27.1% (active).

In the case of `CCCCCSB(SCCCCC)c1ccccc1`, the growth was 96.8% with HCT-15 colon; 78.7% in the assay with SNB-75 CNS; 96.6% in the assay on SNB-19 CNS; 97.2% with PC-3 prostate; 105% in the assay with SK-MEL-5 melanoma; 105% with UACC-62 melanoma. Besides, the growth in the assay on LOX IMVI melanoma is 96.8%; in the assay on SK-MEL-28 melanoma it was 110%; with SK-MEL-2 melanoma, 102%; in the assay on EKVX NSCLC it was 106%; in the assay on SN12C renal it was 106%; in the assay on UO-31 renal, 81.3%. Also, the growth with TK-10 renal is 101%; with ACHN renal, 105%; with CAKI-1 renal, 96%; with A498 renal, 95.4%; with CCRF-CEM leukemia it was 97.4%; in the assay on MOLT-4 leukemia it was 96.4%.

For the compound `CC/C=C1/C(=O)C=C[C@@H]1C/C=C\CCCC(=O)OC`, the growth is 21.2% in the assay on HCT-15 colon; 91.5% with SNB-75 CNS; 62.9% with SNB-19 CNS; 57% with PC-3 prostate; 9.82% (active) with SK-MEL-5 melanoma; 16.6% in the assay on UACC-62 melanoma. The growth was -63.9% (active) in the assay with LOX IMVI melanoma; 89.5% in the assay with SK-MEL-28 melanoma; 90.7% in the assay with SK-MEL-2 melanoma; 101% with EKVX NSCLC; 18.8% in the assay with SN12C renal; 77.9% in the assay with UO-31 renal. Further, the growth with TK-10 renal is 107%; in the assay on ACHN renal, 46.9%; with CAKI-1 renal it was 60.6%; with A498 renal, 102%; in the assay on CCRF-CEM leukemia, -6.12% (active); with MOLT-4 leukemia, 3.09% (active).

`CS(=O)(=O)Cc1cnc(C2OCCO2)s1`: the growth was 109% in the assay with HCT-15 colon; 91.2% in the assay on SNB-75 CNS; 112% in the assay with SNB-19 CNS; 96.5% in the assay on U251 CNS; 92.2% in the assay with PC-3 prostate; 97.8% with SK-MEL-5 melanoma. Moreover, the growth was 106% in the assay with UACC-62 melanoma; 100% with LOX IMVI melanoma; 105% in the assay with SK-MEL-28 melanoma; 122% in the assay with SK-MEL-2 melanoma; 99% in the assay on EKVX NSCLC; 114% with SN12C renal. The growth is 92% in the assay with UO-31 renal; 93.8% with TK-10 renal; 96.8% in the assay on ACHN renal; 97.7% in the assay with CAKI-1 renal; 116% with A498 renal; 138% in the assay on CCRF-CEM leukemia. Further, the growth in the assay on MOLT-4 leukemia is 140%.

As for `OC(c1ccccc1)(c1ccccc1)c1ccccc1-c1ccccc1`, the growth was 73.4% in the assay on HT29 colon; 94.1% with SNB-75 CNS; 94% in the assay with SNB-19 CNS; 92.8% with U251 CNS; 96.4% with SK-MEL-5 melanoma; 79.2% with UACC-62 melanoma. In addition, the growth was 87.2% in the assay with LOX IMVI melanoma; 109% in the assay on SK-MEL-28 melanoma; 103% in the assay with SK-MEL-2 melanoma; 115% in the assay on EKVX NSCLC; 89% with SN12C renal; 78.5% in the assay on UO-31 renal. Besides, the growth in the assay on TK-10 renal is 89.8%; in the assay on ACHN renal, 99%; in the assay on CAKI-1 renal, 84.2%; with A498 renal, 81.5%; in the assay with CCRF-CEM leukemia, 92.9%; in the assay with MOLT-4 leukemia, 84%.

Turning to `CCCCCn1sc(=O)n(Cc2ccc(CNC(=O)OCc3ccc4c(Cl)cc(Cl)c(O)c4n3)cc2)c1=O`, the growth in the assay on HT29 colon is 110%; in the assay on SNB-75 CNS, 82.1%; in the assay with SNB-19 CNS it was 48.6%; in the assay with U251 CNS, 39.7%; in the assay with PC-3 prostate, 61.1%; in the assay with SK-MEL-5 melanoma it was 48.7%. Moreover, the growth is 40.4% in the assay with UACC-62 melanoma; 51.8% with LOX IMVI melanoma; 56% in the assay on SK-MEL-28 melanoma; 90.1% in the assay on SK-MEL-2 melanoma; 86% in the assay with EKVX NSCLC; 51.4% in the assay with SN12C renal. Also, the growth in the assay with UO-31 renal was 11.6%; in the assay with TK-10 renal, 68.8%; with ACHN renal it was 28.9%; in the assay on CAKI-1 renal, 55%; in the assay with A498 renal it was 80.7%; in the assay with CCRF-CEM leukemia, 34.4%. The growth in the assay with MOLT-4 leukemia is 31.8%.

On to `O=C(/C=C/c1ccccc1)Nc1ncc(Cc2ccccc2)s1`, for which the growth with HT29 colon was 4.97% (active); in the assay with SNB-19 CNS it was 42.6%; in the assay with U251 CNS, 9.07% (active); in the assay with PC-3 prostate, 23.4%; with SK-MEL-5 melanoma it was 30.6%; in the assay on UACC-62 melanoma, 3.28% (active). Moreover, the growth in the assay on LOX IMVI melanoma is 6.49% (active); in the assay with SK-MEL-28 melanoma it was 47%; in the assay on SK-MEL-2 melanoma, 26.1%; with EKVX NSCLC, 23.2%; in the assay on SN12C renal, 32.4%; with UO-31 renal, 30.4%. The growth in the assay with TK-10 renal is 35%; with ACHN renal, 26.5%; in the assay with CAKI-1 renal, 27.8%; in the assay on A498 renal, 12.6%; with CCRF-CEM leukemia it was 20.3%; in the assay on MOLT-4 leukemia, 22.6%.
